Out of some 5,500 compounds screened, about 2,000 (36%) were called active. Another 18% or so got no clear call; they are omitted. Rule as the data show it: active = normalized growth mostly below about 0.91 (no sharp cut-off); inconclusive = no clear call, values can overlap the other calls; inactive = mostly above about 0.92. Some of the results follow.
Test: chemical genetic growth profiling, strain panel (AID 1159580);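 also: tested at 20 µM; growth read once vehicle control cultures reached saturation at 30 °C; 1 = growth at the plate median or of vehicle wells; lower values mean less growth of the strain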
Conditions: growth OD

Measured: normalized growth

O=C1C(O)=C(O)C(=O)C(O)=C1O
inactive: S. cerevisiae deletion strains, locus YJR075W, strain HOC1, hits give low values 0.999 | S. cerevisiae deletion strains, locus YKL009W, strain mrt4, hits give low values 0.983 | S. cerevisiae deletion strains, locus YKL068W, hits give low values 0.979 | S. cerevisiae deletion strains, locus YKL085W, strain MDH1 (second series), hits give low values 0.956 | S. cerevisiae deletion strains, locus YKL085W, strain MDH1, hits give low values 0.956 | S. cerevisiae deletion strains, locus YKL160W, strain elf1, hits give low values 1.03 | S. cerevisiae deletion strains, locus YKL190W, strain CNB1, hits give low values 0.98 | S. cerevisiae deletion strains, locus YKR001C, strain vps1, hits give low values 0.995 | S. cerevisiae deletion strains, locus YKR026C, strain gcn3, hits give low values 1.02 | S. cerevisiae deletion strains, locus YKR091W, strain srl3, hits give low values 0.999 | S. cerevisiae deletion strains, locus YLL001W, strain dnm1, hits give low values 1.01 | S. cerevisiae deletion strains, locus YLL026W, hits give low values 1.02 | S. cerevisiae deletion strains, locus YLL041C, strain sdh2, hits give low values 1.01 | S. cerevisiae deletion strains, locus YLR027C, strain aat2, hits give low values 1.02 | S. cerevisiae deletion strains, locus YLR039C, strain RIC1, hits give low values 0.957 | S. cerevisiae deletion strains, locus YLR058C, strain SHM2, hits give low values 0.98 | S. cerevisiae deletion strains, locus YLR102C, strain apc9, hits give low values 0.989 | S. cerevisiae deletion strains, locus YLR113W, strain HOG1, hits give low values 0.969 | S. cerevisiae deletion strains, locus YLR221C, strain rsa3, hits give low values 1 | S. cerevisiae deletion strains, locus YLR258W, strain gsy2, hits give low values 1.03 | S. cerevisiae deletion strains, locus YLR262C, strain YPT6 (second series), hits give low values 0.995 | S. cerevisiae deletion strains, locus YLR262C, strain YPT6, hits give low values 0.946 | S. cerevisiae deletion strains, locus YLR268W, strain sec22, hits give low values 0.964 | S. cerevisiae deletion strains, locus YLR320W, strain mms22, hits give low values 1.01 | S. cerevisiae deletion strains, locus YLR330W, strain CHS5, hits give low values 1.01 | S. cerevisiae deletion strains, locus YLR342W, strain FKS1 (second series), hits give low values 1.07 | S. cerevisiae deletion strains, locus YLR342W, strain FKS1, hits give low values 1.01 | S. cerevisiae deletion strains, locus YLR357W, strain rsc2, hits give low values 0.989 | S. cerevisiae deletion strains, locus YLR370C, strain arc18, hits give low values 1.01 | S. cerevisiae deletion strains, locus YLR371W, strain rom2, hits give low values 1 | S. cerevisiae deletion strains, locus YLR384C, strain iki3, hits give low values 1.03 | S. cerevisiae deletion strains, locus YLR418C, strain cdc73, hits give low values 0.944 | S. cerevisiae deletion strains, locus YML016C, strain PPZ1, hits give low values 0.988 | S. cerevisiae deletion strains, locus YML032C, strain rad52, hits give low values 1.01 | S. cerevisiae deletion strains, locus YML120C, strain ndi1, hits give low values 1.01 | S. cerevisiae deletion strains, locus YML124C, strain tub3, hits give low values 0.997 | S. cerevisiae deletion strains, locus YMR058W, strain fet3, hits give low values 1.02 | S. cerevisiae deletion strains, locus YMR078C, strain ctf18, hits give low values 0.995 | S. cerevisiae deletion strains, locus YMR125W, strain sto1, hits give low values 1.02 | S. cerevisiae deletion strains, locus YMR129W, hits give low values 1.01 | S. cerevisiae deletion strains, locus YMR205C, strain PFK2, hits give low values 1 | S. cerevisiae deletion strains, locus YMR223W, strain ubp8, hits give low values 1.03 | S. cerevisiae deletion strains, locus YMR231W, strain pep5, hits give low values 1 | S. cerevisiae deletion strains, locus YMR263W, strain SAP30, hits give low values 0.96 | S. cerevisiae deletion strains, locus YMR307W, strain GAS1, hits give low values 1.03 | S. cerevisiae deletion strains, locus YNL067W, strain RPL9B, hits give low values 0.969 | S. cerevisiae deletion strains, locus YNL071W, strain lat1, hits give low values 1.02 | S. cerevisiae deletion strains, locus YNL128W, strain TEP1, hits give low values 0.944 | S. cerevisiae deletion strains, locus YNL153C, strain GIM3, hits give low values 0.956 | S. cerevisiae deletion strains, locus YNL183C, strain NPR1, hits give low values 0.927 | S. cerevisiae deletion strains, locus YNL209W, strain ssb2, hits give low values 1 | S. cerevisiae deletion strains, locus YNL233W, strain BNI4, hits give low values 0.982 | S. cerevisiae deletion strains, locus YNL248C, strain rpa49, hits give low values 1.05 | S. cerevisiae deletion strains, locus YNL250W, strain rad50, hits give low values 0.966 | S. cerevisiae deletion strains, locus YNL271C, strain bni1, hits give low values 0.998 | S. cerevisiae deletion strains, locus YNL298W, strain CLA4, hits give low values 0.98 | S. cerevisiae deletion strains, locus YNL307C, strain MCK1, hits give low values 1.02 | S. cerevisiae deletion strains, locus YNL322C, strain KRE1 (second series), hits give low values 1.02 | S. cerevisiae deletion strains, locus YNL322C, strain KRE1, hits give low values 0.98 | S. cerevisiae deletion strains, locus YNR049C, strain mso1, hits give low values 1.01 | S. cerevisiae deletion strains, locus YNR052C, strain pop2, hits give low values 1.02 | S. cerevisiae deletion strains, locus YOL006C, strain TOP1, hits give low values 0.968 | S. cerevisiae deletion strains, locus YOL012C, strain htz1 0.781 | S. cerevisiae deletion strains, locus YOL147C, strain pex11, hits give low values 0.993 | S. cerevisiae deletion strains, locus YOR001W, strain rrp6, hits give low values 0.999 | S. cerevisiae deletion strains, locus YOR061W, strain CKA2, hits give low values 0.961 | S. cerevisiae deletion strains, locus YOR069W, strain VPS5, hits give low values 1 | S. cerevisiae deletion strains, locus YOR070C, strain gyp1, hits give low values 1.01 | S. cerevisiae deletion strains, locus YOR080W, strain dia2, hits give low values 1.02 | S. cerevisiae deletion strains, locus YOR083W, strain WHI5, hits give low values 0.984 | S. cerevisiae deletion strains, locus YOR106W, strain vam3, hits give low values 1.02 | S. cerevisiae deletion strains, locus YOR136W, strain idh2, hits give low values 0.999 | S. cerevisiae deletion strains, locus YOR144C, strain elg1, hits give low values 0.989 | S. cerevisiae deletion strains, locus YOR184W, strain ser1, hits give low values 1.08 | S. cerevisiae deletion strains, locus YOR231W, strain MKK1, hits give low values 0.987 | S. cerevisiae deletion strains, locus YOR265W, strain rbl2, hits give low values 1.01 | S. cerevisiae deletion strains, locus YOR270C, strain vph1, hits give low values 1.05 | S. cerevisiae deletion strains, locus YOR290C, strain snf2, hits give low values 1.02 | S. cerevisiae deletion strains, locus YOR316C, strain cot1, hits give low values 0.988 | S. cerevisiae deletion strains, locus YPL051W, strain arl3, hits give low values 1.01 | S. cerevisiae deletion strains, locus YPL055C, strain LGE1, hits give low values 0.898 | S. cerevisiae deletion strains, locus YPL078C, strain atp4, hits give low values 1.03 | S. cerevisiae deletion strains, locus YPL106C, strain sse1, hits give low values 1.03 | S. cerevisiae deletion strains, locus YPL240C, strain hsp82, hits give low values 1.01 | S. cerevisiae deletion strains, locus YPL241C, strain CIN2, hits give low values 0.991 | S. cerevisiae deletion strains, locus YPL256C, strain CLN2, hits give low values 0.964 | S. cerevisiae deletion strains, locus YPR119W, strain clb2, hits give low values 0.996 | S. cerevisiae deletion strains, locus YPR141C, strain kar3, hits give low values 0.952 | S. cerevisiae deletion strains, locus YPR163C, strain tif3, hits give low values 0.998 | S. cerevisiae deletion strains, locus YPR167C, strain met16, hits give low values 0.99 | S. cerevisiae deletion strains, strain wtn01, hits give low values 0.994 | S. cerevisiae strains, strain wild type, hits give low values 0.989

— PubChem BioAssay AID1159580 (chemical genetic matrix, 2015)
